The target of experiment [1] is Bromodomain-containing protein 4 (Homo sapiens) (UniProt O60885). Particulars: Compound concentration 20.0 uM, Protein concentration 2.0 uM, Result type QC Liability.
The target of experiment [2] is T1, Transcription intermediary factor 1-alpha (Homo sapiens) (UniProt O15164).
T1 sequence (whole entry): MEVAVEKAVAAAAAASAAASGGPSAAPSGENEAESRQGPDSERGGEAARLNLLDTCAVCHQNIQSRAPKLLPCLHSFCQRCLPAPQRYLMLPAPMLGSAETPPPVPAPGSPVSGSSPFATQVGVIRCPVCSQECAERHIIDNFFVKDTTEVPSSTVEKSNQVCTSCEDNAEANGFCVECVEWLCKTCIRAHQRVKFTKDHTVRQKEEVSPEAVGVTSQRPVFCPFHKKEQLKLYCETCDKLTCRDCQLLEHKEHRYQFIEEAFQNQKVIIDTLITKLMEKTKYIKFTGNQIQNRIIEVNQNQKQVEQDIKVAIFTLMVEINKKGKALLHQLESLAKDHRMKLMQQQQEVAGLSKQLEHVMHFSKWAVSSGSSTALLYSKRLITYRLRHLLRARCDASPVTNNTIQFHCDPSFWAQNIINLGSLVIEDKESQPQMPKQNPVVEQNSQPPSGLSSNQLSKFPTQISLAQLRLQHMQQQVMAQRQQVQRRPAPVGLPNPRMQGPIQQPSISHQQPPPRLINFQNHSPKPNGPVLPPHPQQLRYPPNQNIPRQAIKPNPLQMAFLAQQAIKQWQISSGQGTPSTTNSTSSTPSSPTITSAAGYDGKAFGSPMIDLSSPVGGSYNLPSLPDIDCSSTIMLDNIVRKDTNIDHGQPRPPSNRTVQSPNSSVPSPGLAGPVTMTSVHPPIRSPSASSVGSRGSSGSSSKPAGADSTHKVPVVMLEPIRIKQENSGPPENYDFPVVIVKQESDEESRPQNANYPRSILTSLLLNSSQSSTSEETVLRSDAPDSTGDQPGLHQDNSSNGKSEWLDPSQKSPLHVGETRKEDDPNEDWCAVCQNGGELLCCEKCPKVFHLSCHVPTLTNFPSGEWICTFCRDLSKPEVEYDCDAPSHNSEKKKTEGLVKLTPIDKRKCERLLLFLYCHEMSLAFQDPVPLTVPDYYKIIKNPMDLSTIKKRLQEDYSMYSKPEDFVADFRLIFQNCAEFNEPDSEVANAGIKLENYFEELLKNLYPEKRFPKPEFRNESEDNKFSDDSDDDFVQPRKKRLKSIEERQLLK
Particulars: Compound concentration 20.0 uM, Protein concentration 2.0 uM, Result type QC Liability.

With `Cc1nc(-c2ccc(C(F)(F)F)cc2)sc1C(=O)NCc1ccc(OC(C)(C)C(=O)O)cc1`, the ΔTm (commonly the change in melting temperature against a reference sample) in experiment [1] is -2.8 °C; in experiment [2], -1.73 °C.

As to `Clc1cccc(Nc2nccc(NCCCN3CCOCC3)n2)c1`, the ΔTm was -3.15 °C in experiment [1] and -3.59 °C in experiment [2].

Regarding `CC[C@@H]1C(=O)N(C)c2cnc(Nc3ccc(C(=O)NC4CCN(C)CC4)cc3OC)nc2N1C1CCCC1`, the ΔTm in experiment [1] turned out to be 6.02 °C; in experiment [2], 0.07 °C.

Turning to `COc1cc(N[C@@H]2CCCC[C@]2(O)C(F)(F)F)ccc1F`, the shift in melting temperature (ΔTm) in experiment [1] was -2.92 °C; in experiment [2], -2.59 °C.

For the compound `CC1(C)CCC(CN2CCN(c3ccc(C(=O)NS(=O)(=O)c4ccc(NCC5CCOCC5)c([N+](=O)[O-])c4)c(Oc4cnc5[nH]ccc5c4)c3)CC2)=C(c2ccc(Cl)cc2)C1`, the thermal shift (ΔTm) in experiment [1] was -1.82 °C; in experiment [2], -1.45 °C.

`CN(C)c1ncc2cc(-c3ccc(-c4ncccc4F)cc3Cl)c(=O)n(C[C@H]3OC[C@H](N)CO3)c2n1`: the shift in melting temperature (ΔTm) in experiment [1] is -2 °C; in experiment [2] it was -2.59 °C.

Take `N#Cc1ccc(C#CC[C@@H](C#N)NC(=O)[C@H]2CCCCN2)cc1F`: the ΔTm is -1.11 °C in experiment [1] and 0.64 °C in experiment [2].

With `CC(C)(O)CNC(=O)N1C(=O)N(c2cccc(C(F)(F)F)c2)C2=C(C(=O)CC2)[C@H]1c1ccc(C#N)cc1`, the shift in melting temperature (ΔTm) is 0.34 °C in experiment [1] and 0.22 °C in experiment [2].

Turning to `O=C(O)CCn1c2c(c3ccccc31)C[C@H](NS(=O)(=O)c1ccc(F)cc1)CC2`, the ΔTm in experiment [1] was -1.19 °C; in experiment [2], -1.73 °C.

As to `CN(C)CC#Cc1ccc2[nH]c3c(c2c1)-c1nc(N)ncc1CCC3`, the thermal shift (ΔTm) in experiment [1] was -1.33 °C; in experiment [2], -0.98 °C.

Take `CS(=O)(=O)c1cc(C2(NC(=O)c3cncc4c3cnn4-c3ccc(F)cc3)CC2)ccn1`: the values for the shift in melting temperature (ΔTm) in experiment [1] and in experiment [2] were -1.64 °C and 0.27 °C, respectively.

With `Cc1cnc(-c2cnc(NCCNc3ccc(C#N)cn3)nc2-c2ccc(Cl)cc2Cl)[nH]1`, the values for the shift in melting temperature (ΔTm) in experiment [1] and in experiment [2] were -2.28 °C and -0.78 °C, respectively.

Consider `CC(=O)c1ccc2c(c1)/C(=C(/NC1CCN(C)CC1)c1ccc3c(c1)OCO3)C(=O)N2`, for which the shift in melting temperature (ΔTm) is -0.52 °C in experiment [1] and 0.21 °C in experiment [2].

For `Cc1cc(OC2CCS(=O)(=O)CC2)cc(C)c1-c1cccc(COc2ccc(CCC(=O)O)c(F)c2)c1`, the ΔTm is -5.08 °C in experiment [1] and -3.73 °C in experiment [2].

For `Cc1cccc(-c2[nH]c(CNc3ccccc3F)nc2-c2ccc3ncnn3c2)n1`, the values for the shift in melting temperature (ΔTm) in experiment [1] and in experiment [2] were -1.53 °C and -2.12 °C, respectively.

Turning to `CN1CCCN(C(=O)c2cccc(-c3ccc(/C=C4/C(=O)Nc5ccc(Cl)cc54)o3)c2)CC1`, the ΔTm in experiment [1] is -4.14 °C; in experiment [2], -5.43 °C.

Take `CC(=O)N1CCC(c2ccc(C(=O)NC(=N)N)cc2C(F)(F)F)CC1`: the ΔTm in experiment [1] was -0.62 °C; in experiment [2], 0.53 °C.

For `CC(C)Nc1ncnc2cc(OCc3cccc([S@@](C)(=N)=O)c3)c(Br)cc12`, the ΔTm in experiment [1] came out at 0.34 °C; in experiment [2], 0.14 °C.

Regarding `Cn1c(C(=O)N[C@@H](CO)c2ccc(C(=O)O)cc2)cc2cc(Cl)ccc21`, the ΔTm in experiment [1] amounted to 0.27 °C; in experiment [2], 0.31 °C.

`O=C(Nc1ccccc1C(=O)O)c1cc(S(=O)(=O)c2ccccc2)ccc1Cl`: the thermal shift (ΔTm) turned out to be 2.09 °C in experiment [1] and 0.36 °C in experiment [2].

In the case of `CC(C)c1cnn2c(NCc3ccccc3)cc(NCCCCCCN)nc12`, the ΔTm in experiment [1] was 0.76 °C; in experiment [2] it was -3.25 °C.

With `CCCCc1oc2ccccc2c1C(=O)c1cc(I)c(OCCN(CC)CC)c(I)c1`, the shift in melting temperature (ΔTm) is -4.02 °C in experiment [1] and -4.38 °C in experiment [2].

Take `COC(=O)Nc1nc2c(s1)-c1c(c(-c3cccnc3)nn1-c1ccc(C3(N(C)C)CC3)cc1)CC2`: the ΔTm in experiment [1] was -1.63 °C; in experiment [2] it was -3.18 °C.

Turning to `CN(c1ccc(C(F)(F)F)cc1)S(=O)(=O)c1ccc(C(=O)Nc2nc(-c3ccccn3)cs2)cc1`, the ΔTm in experiment [1] is 6.63 °C; in experiment [2], 18.6 °C.

Turning to `COC(=O)c1ccc2c(c1)NC(=O)/C2=C(\Nc1ccc(-c2nccn2C)cc1)c1ccccc1`, the shift in melting temperature (ΔTm) is -1.87 °C in experiment [1] and -3.33 °C in experiment [2].

With `NC(=O)C1CCCc2c1[nH]c1ccc(Cl)cc21` (stereo not given), the results for the ΔTm in experiment [1] and in experiment [2] were -1.42 °C and -1.04 °C, respectively.

Take `O=C(N[C@H]1CCC[C@H](CO)C1)C1CCN(c2nc3cc(Cl)c(-c4ccc(Cl)cc4)cc3o2)CC1`: the thermal shift (ΔTm) is -3.15 °C in experiment [1] and 1.95 °C in experiment [2].

Take `CN1C(=O)[C@@H](NC(=O)c2cc(Cc3ccccc3)on2)COc2ccccc21`: the thermal shift (ΔTm) was -1.02 °C in experiment [1] and -3.21 °C in experiment [2].

Turning to `Cc1nc2c(cc1F)c(-c1nnc3c(n1)NC(=O)C3(C)C)nn2Cc1cccc(F)c1F`, the ΔTm was -0.37 °C in experiment [1] and 0.14 °C in experiment [2].

For `CC(C)(C)c1cc(NC(=O)c2csc(Nc3ccc(Cl)cc3)n2)no1`, the ΔTm is -0.97 °C in experiment [1] and 0.11 °C in experiment [2].

Take `COc1cc2nc(C)nc(NC3(c4ccccc4)CC3)c2cc1OC`: the figures for the ΔTm in experiment [1] and in experiment [2] were -0.74 °C and 0.43 °C, respectively.

For the compound `CC(=O)Nc1nc(C)c(S(=O)(=O)Nc2ccc(C(O)(C(F)(F)F)C(F)(F)F)cc2)s1`, the shift in melting temperature (ΔTm) in experiment [1] was -1.81 °C; in experiment [2] it was -0.92 °C.

In the case of `O=C(Cc1ccccc1)Nc1nnc(N2C[C@H]3C[C@@H]2CN3c2cccnn2)s1`, the ΔTm in experiment [1] was -1.06 °C; in experiment [2], -2.54 °C.

In the case of `Cc1cccc(-c2nn3c(c2-c2ccnc4ccc(C(N)=O)cc24)CCC3)n1`, the shift in melting temperature (ΔTm) in experiment [1] was -2.31 °C; in experiment [2] it was -2.8 °C.

As to `N=C(N)NCCC[C@@H](NC(=O)C(c1ccccc1)c1ccccc1)C(=O)NCc1ccc(CNC(N)=O)cc1`, the ΔTm worked out at 0.42 °C in experiment [1] and 0.26 °C in experiment [2].

The values above are taken from ChEMBL document CHEMBL5308504, “Tm Shift (DSF) assay results for EUbOPEN Chemogenomics Library” (2023).
